High-throughput results deposited in PubChem BioAssay by Johns Hopkins Ion Channel Center.
A selection: hits, their analogues and other compounds. The true share with any hit is near 1.6%.
KCNQ2 pot: KCNQ2 (rat) channel potentiation | CHO-K1 KCNQ2, FluxOR thallium flux fluorescence; stronger effect = higher value | B-score at 10 µM | 0.54% of 310,000 active | AID 2239;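 active means fluorescence ratio B-score at least 3 SD of library B-scores, with initial fluorescence B-score within 3 of them, cut at about 5.3 in these data; same plate scores as AID 2156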;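 further: B-score of peak minus minimum over baseline fluorescence ratio after K+ and Tl+ stimulus; positive B-score means potentiation of KCNQ2 with more thallium influx and brighter signal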
KCNQ2 inh: inhibitors of rat KCNQ2 potassium channel; O88943; CHO-K1 KCNQ2, FluxOR thallium flux, 20 min; stronger effect = lower value; B-score at 10 µM; 1.1% of 310,000 active;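 active means fluorescence ratio B-score at most minus 3 library SDs, with starting brightness B-score within 2 library SDs, cut at about -5.5 in these data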
KCNQ2 block conf: rat KCNQ2 channel inhibition, confirmatory screen. 57% of 1,000 active. activity change, negative = inhibition, % at 10 µM. KCNQ2-expressing cells, thallium flux; stronger effect = lower value. AID 493025. shares compounds with KCNQ2 inh;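 further: 0% = vehicle wells and values are ratio percent relative to vehicle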
KCNQ1 spec: human KCNQ1 activity in KCNQ2 inhibitor specificity screen | activity change, negative = inhibition, % at 10 µM | shares compounds with KCNQ2 inh | KCNQ1-expressing cells, FluxOR thallium flux fluorescence; stronger effect = lower value | 15% of 1,000 active;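 active means activity change at least 3 SD of negative controls below their mean in both duplicate wells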;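 further: CHO cells stably transfected with KCNQ1 and depolarized by potassium stimulus; peak minus minimum fluorescence over baseline after thallium addition; 0% = vehicle negative control and -100% = blank without thallium stimulus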
Target sequence (P51787 whole entry, looked up): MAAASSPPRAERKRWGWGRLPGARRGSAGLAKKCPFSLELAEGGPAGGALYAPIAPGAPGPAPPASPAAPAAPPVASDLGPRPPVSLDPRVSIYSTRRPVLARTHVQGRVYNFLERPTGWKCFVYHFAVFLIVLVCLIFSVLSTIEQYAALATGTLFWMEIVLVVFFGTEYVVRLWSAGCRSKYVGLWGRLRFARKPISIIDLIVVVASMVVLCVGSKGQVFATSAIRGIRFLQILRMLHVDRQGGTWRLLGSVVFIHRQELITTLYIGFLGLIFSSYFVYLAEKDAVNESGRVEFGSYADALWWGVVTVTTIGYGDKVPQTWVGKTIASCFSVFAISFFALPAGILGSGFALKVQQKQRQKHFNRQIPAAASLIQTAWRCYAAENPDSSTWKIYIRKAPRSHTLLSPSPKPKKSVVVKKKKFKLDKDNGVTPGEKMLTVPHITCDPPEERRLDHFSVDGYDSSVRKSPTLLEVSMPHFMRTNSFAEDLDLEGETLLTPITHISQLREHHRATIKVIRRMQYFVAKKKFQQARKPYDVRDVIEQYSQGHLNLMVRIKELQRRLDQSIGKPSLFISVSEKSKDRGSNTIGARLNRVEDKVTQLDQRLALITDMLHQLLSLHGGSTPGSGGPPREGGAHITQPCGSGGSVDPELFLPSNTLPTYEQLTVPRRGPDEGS
CHO Tl ctr: KCNQ2 inhibitor counter-screen hit in parental CHO cells. 14% of 1,000 active. thallium flux counter-screen; stronger effect = lower value. activity change, % at 10 µM. shares compounds with KCNQ2 inh;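 further: 0% = vehicle negative controls with stimulus buffer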
KCNQ2 inh confirm: rat KCNQ2 inhibition confirmed by electrophysiology; calls only at 10 µM; shares compounds with KCNQ2 inh; KCNQ2-expressing cells, automated patch clamp current; 49% of 550 active
An asterisk follows results filed as active; i = inactive; nt = no result shown; + = active, no number. Unless noted, how the calls were made is not given here.

SMILES | KCNQ2 pot | KCNQ2 inh | KCNQ2 block conf | KCNQ1 spec | CHO Tl ctr | others
O=C(COc1cccc2cccnc12)N/N=C/c1ccc(O)cc1 | 0.71 | i | nt | nt | nt
Cc1ccc(NC(=S)NCCSc2ccc(Cl)cc2)cc1 | 3.24 | i | nt | nt | nt
CC1CCN(C(C(=O)Nc2ccc3c(c2)OCO3)c2ccccc2)CC1 (configuration not stated) | -6.99 | -6.99* | i | i | i
C[C@@H]1CC=C[C@H]2[C@H]1C(=O)N(Cc1ccccc1)[C@H]2c1ccoc1 | nt | i | nt | nt | nt
CCOc1cc(CNc2ccc(Br)cc2)cc(Br)c1OCC(=O)NC(C)(C)C | -6.83 | -6.83* | -24.0%* | i | i | KCNQ2 inh confirm=i
Cc1cccc(C)c1OCc1cc(C(=O)N(Cc2c(C)nn(C)c2C)C2CC2)no1 | 0.12 | i | nt | nt | nt
Cc1ccc(C)c(N=Nc2nc3ccccc3n2C)c1 | -5.95 | -5.95* | nt | nt | nt
Oc1ccc(/C=N/Nc2nc(N3CCCCCC3)nc(N3CCCCCC3)n2)c(O)c1 | nt | i | nt | nt | nt
O=C1CCC(C(=O)N2CCCC(N3CCN(c4cccc(C(F)(F)F)c4)CC3)C2)=NN1 (configuration not stated) | 0.07 | i | nt | nt | nt
Cn1c(C(=O)N2CCc3ccccc3C2)cc2oc3ccccc3c21 | -10.7 | -10.7* | -16.5%* | i | i | KCNQ2 inh confirm=+
Cc1cccc(CCN(C(=O)c2csnn2)C(C(=O)NC2CCCC2)c2ccco2)c1 (configuration not stated) | 0.77 | i | nt | nt | nt
COC(=O)c1cccc(Nc2c3c(nc4ccccc24)CCC3)c1 | -6.63 | -6.63* | -25.5%* | i | i | KCNQ2 inh confirm=+
OCCN1CCN(Cc2cc(Cl)c3cccnc3c2O)CC1 | 1.04 | i | nt | nt | nt
COCCN(CCOC)S(=O)(=O)c1ccc(C(=O)Nc2ccc([N+](=O)[O-])cc2OC)cc1 | 0.72 | i | nt | nt | nt
O=C(O)c1ccccc1C(=O)Nc1ccccc1 | 0.79 | i | nt | nt | nt
CCn1c(=O)c(C(=O)Nc2ccccc2C)c(O)c2ccccc21 | nt | i | nt | nt | nt
COc1ccc(/C=C/c2ccccc2)cc1[C@H]1[C@H]2C=CC[C@@H](C)[C@@H]2C(=O)N1Cc1ccccc1 | nt | i | nt | nt | nt
O=C(NCC(c1ccco1)N1CCc2ccccc2C1)c1ccc(Cl)cc1 (configuration not stated) | -10.2 | -10.2* | -31.0%* | -30.0%* | -22.0%* | KCNQ2 inh confirm=+
COCCn1nnnc1C(c1cc2cc(OC)ccc2[nH]c1=O)N1CCC(Cc2ccccc2)CC1 (configuration not stated) | 0.73 | i | nt | nt | nt
CN(Cc1ccccc1F)C(=O)CN1c2cccc3cccc(c23)S1(=O)=O | nt | i | nt | nt | nt
COc1c(Cl)cc(Cl)cc1CNCc1ccccc1 | nt | i | nt | nt | nt
CCN(CCNC(=O)C1CCN(Cc2nc(-c3cccc(Cl)c3)oc2C)CC1)c1ccccc1 | -12.4 | -12.4* | -26.5%* | i | i | KCNQ2 inh confirm=i
CC(=O)N1CCN(C(=O)c2ccc(OC3CCN(CCc4ccccc4)CC3)cc2)CC1 | 0.04 | i | nt | nt | nt
CC(=O)Nc1ccc(NC(=O)C(C)c2cccc(C(=O)c3ccccc3)c2)cc1 (configuration not stated) | 0.37 | i | nt | nt | nt
Cc1ccc(NC(=O)CC(N)=S)cc1 | nt | i | nt | nt | nt
SMILES | KCNQ2 pot | KCNQ2 inh | KCNQ2 block conf | KCNQ1 spec | CHO Tl ctr | others
COc1ccc(CN(Cc2ccccn2)C(=O)CN2C(=O)COc3ccccc32)cc1 | 0.38 | i | nt | nt | nt
Cc1ccccc1CNC(=O)CCC(=O)N1CCOc2ccc(Cl)cc21 | nt | i | nt | nt | nt
CN(CC1CCOCC1)C(=O)CC1C(=O)NCCN1CC1CCCCC1 (configuration not stated) | nt | i | nt | nt | nt
CCC(Br)C(=O)Nc1ccc(OC)cc1 (configuration not stated) | 0.2 | i | nt | nt | nt
COc1ccc2cc(C(c3nnnn3CCc3ccccc3)N3CCCC(C)C3)c(=O)[nH]c2c1 (configuration not stated) | -8.58 | -8.58* | -35.0%* | i | i | KCNQ2 inh confirm=+
COc1ccccc1-c1nc2cc(Cl)ccc2c(=O)n1O | nt | i | nt | nt | nt
CCCn1c(NCc2ccccn2)nc2ccccc21 | 1.87 | i | nt | nt | nt
COCC(C)NC(C(=O)Nc1ccc(C)c(Cl)c1)c1ccccc1 (configuration not stated) | -6.77 | -6.77* | i | i | i
COc1ccc(CNC(=O)Cn2cc3c(n2)CCCCC3)cc1 | 0.78 | i | nt | nt | nt
CC(C)(C)OC(=O)N1CCC[C@H]1c1nnc(SCc2ccc(Cl)cc2Cl)o1 | -7.16 | -7.16* | i | i | i
O=C(C1CCCN(Cc2ccc(Br)cc2)C1)N1CCCCC1 (configuration not stated) | 2.07 | i | nt | nt | nt
CCCn1c(CN2CCN(C(=O)OCC)CC2)nc2cc(NC(C)=O)ccc21 | nt | i | nt | nt | nt
Cc1ccc(N(C(=O)Nc2ccccc2)C2=NCCC2)cc1 | nt | i | nt | nt | nt
CN(C)c1nc(NCc2ccccc2)nc(SCC(=O)Nc2ccccc2Cl)n1 | -6.86 | -6.86* | i | i | i
CN(C)c1ccnc(N(Cc2ccccc2)Cc2ccccc2)c1C#N | -7.18 | -7.18* | i | i | i
C=CCOc1ccc(CNc2ccc(NC(=O)CCC)cc2)cc1OCC | 1.72 | i | nt | nt | nt
Cc1cc(C)n(CC(=O)N/N=C/c2cc([N+](=O)[O-])ccc2O)n1 | 1.29 | i | nt | nt | nt
CCc1ccc(N/C(SCc2ccccc2C)=C(/C#N)C(=O)NCc2ccco2)cc1 | -6.11 | -6.11* | nt | nt | nt
CSc1ccccc1NC(=O)CO/N=C(\C)c1cc2ccccc2o1 | nt | i | nt | nt | nt
Cc1ccc(NC(=O)c2ccccc2N(C)S(=O)(=O)c2ccccc2)c(C)c1 | -8.42 | -8.42* | -34.0%* | i | i | KCNQ2 inh confirm=+
COC(=O)c1ccccc1NC(=O)c1ccccc1N(C)S(=O)(=O)c1ccccc1 | nt | i | nt | nt | nt
COc1ccc(C(=O)Nc2cc(C)nn2-c2ccc(F)cc2)cc1 | nt | i | nt | nt | nt
CCCC1=Nc2cc(C(=O)N3CCCC3)ccc2Sc2ccc(C)cc21 | nt | i | nt | nt | nt
O=C(Nc1cccnc1)c1cc(-c2cccc(Br)c2)nc2ccccc12 | -6.72 | -6.72* | -27.5%* | i | i | KCNQ2 inh confirm=i
O=C(COC(=O)c1cccc(Cl)c1)NCCN1C(=O)CSC1=O | 0.05 | i | nt | nt | nt
SMILES | KCNQ2 pot | KCNQ2 inh | KCNQ2 block conf | KCNQ1 spec | CHO Tl ctr | others
CCOc1ccccc1OCC(=O)NNC(=O)Cn1cnc2c1c(=O)n(C)c(=O)n2C | nt | i | nt | nt | nt
COc1ccc(NC(=S)NCCc2ccccc2)c(C)c1 | nt | i | nt | nt | nt
O=C(NCC(c1ccco1)N1CCc2ccccc2C1)C(=O)Nc1ccc(F)cc1F (configuration not stated) | -6.69 | -6.69* | -25.5%* | i | i | KCNQ2 inh confirm=i
Cc1ccc(-n2nc(-c3ccc(OC(F)(F)F)cc3)cc2N)cc1C | 0.8 | i | nt | nt | nt
CC(=O)c1ccc(NC(=O)COC(=O)c2ccccc2Sc2ccccc2C#N)cc1 | 0.6 | i | nt | nt | nt
CCc1nc(SCC(=O)NCCc2ccccc2)c2c(=O)n(C)c(=O)n(C)c2n1 | 0.86 | i | nt | nt | nt
O=C(O)c1cnc(-c2ccccc2)nc1Oc1ccc(Cl)cc1 | -7.46 | -7.46* | -19.5%* | i | i | KCNQ2 inh confirm=+
O=C(c1ccccc1)c1nc2ccccc2n(CCCn2c(=O)c(C(=O)c3ccccc3)nc3ccccc32)c1=O | -9.01 | -9.01* | i | i | i
